# Experimental data from the supplement of paper PMC11417369.
# Whole data set: some 25,000 sequences, median “ln(normalized median fluorescence intensity)” near 6.7, cut for the highest 2% near 10. This excerpt belongs to a sample that is enriched for the highest values.
# System: PfHDP1 homeodomain (GST-tagged)
# Assay: gcPBM binding intensity (ln(normalized median fluorescence intensity)); higher = stronger DNA binding
# Summary of the method: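 GST-tagged P. falciparum DNA-binding domains, expressed in E. coli (about 25 μg on average), were applied for 1 h to an Agilent 4 × 180k array of primer-extended double-stranded 36-bp intergenic genomic probes plus negative controls. The binding buffer was 1× PBS with 1% milk, 0.2 mg/ml BSA, 0.5% salmon testes DNA and 0.03% Triton X-100. Bound protein was detected with Alexa488 anti-GST antibody and scanned at 488 nm. Binding intensity is the highest Masliner-normalised natural-log median intensity across replicate spots of either probe orientation.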
row,Sequence,gcPBM binding intensity (ln)
1,TTTTATAATATTTAAAGTACATTCTAAAAATATAAT [XGTACX_site8033],6.01
2,AAAAGTTGTATTTGCACACATAAAAAAAAGATATTA [CACACA_site3840],10.3
3,GTTCTTTCAAATTATACACACCAAAAAAAAAAAAAA [CACACA_site5660],6.62
4,TCCTTAAAATATGGTTGTACGTACATCCTAGGTGTT [XGTACX_site7068],6.52
5,TCAAAAAAAAAAAAAAAAAAAAAAAAAAAAAAAAAA [CACACA_negctrl_site1753],5.92
6,TATAAAGATATAAATGCACACGTATTAAAAAAAAAA [CACACA_site8223],8.22
7,CTTAAAAACAAAAATGCACACATAATAAGCATATGT [CACACA_site9149],9.58
8,TATATGTAATATTATACATGCATACATAATATATAT [TGCATGCA_site558],6.52
9,ATATATATATATTGCACACACAATTATTATTATTAT [CACACA_site2299],10.6
10,TATAATAAATCATATGCATGTTGAAAAAAAAAAAAA [TGCATGCA_site923],6.46
11,TTAATTTTATTTTTTTGTACACATAAATATTATAAA [XGTACX_site4680],6.62
12,AGATAAAAAAAGTACACACACACATATATATATATA [CACACA_site3072],9.22
13,AAATATTACATACACGCACACATTAATATATTTAAA [CACACA_site2603],7.25
14,TTATATGCACTTTTTGCACACGTATGAATAACAAAA [CACACA_site1811],11.5
15,TATATATATATATATGTGCACATTTTATTAAAATGT,10.2
16,TATATATATATATGAGTGCATATGTGTAATATAAAA,9.65
17,AAAATAAATAAATACACACACACGAATATATATATA [CACACA_site1683],8.57
18,ATATATATATATGCATGTACATATATTTGTTATATC [XGTACX_site3197],9.16
19,ATATTTATATATTGCACACAAAAAAAAAAAAAAATC [CACACA_site1629],10.4
20,ATATATATATTAATTACACACAAAAAAAAAAAAAAA [CACACA_site1165],7.49
21,AAATATTTTTTAATGTGTACATAGAACATATATATA [XGTACX_site3136],6.59
22,AAAAAACTATTATGTGCATGCACAAGTCAGGTAAAT [TGCATGCA_site791],11.3
23,GAGATTTATTTATGTGCACACTAGAACAATTGGATC [CACACA_site2090],10.5
24,ACAATGAGGATATATACACACATACATTAAAAAAAT [CACACA_site6955],6.71

row,Sequence,gcPBM binding intensity (ln)
1,TTACAACATGAAAATGTGCACATATATATATATATA,10.8
2,TATAACCGAATGTGTACACAAAATAATGTTATATAT [CACACA_site5627],7.77
3,TTTTGTTATTTTTCAGTGCAATATGATAATAATATA,9.56
4,CATATATAAATATGTATGCACTTTAACAAAATGTAT,7.25
5,AAATACTGTAAAAAAGCATGCCACTAATAATAATTA [TGCATGCA_site759],6.33
6,ATTTATATGAAAATATGTACTTATATAAATTTATTT [XGTACX_site53],6.23
7,ATATAGTTTCACATGTGTACATAAAAATACACTTGT [XGTACX_site3339],6.59
8,ATATTAATAATATATACACACATAAGTATTGTATAT [CACACA_site4095],6.46
9,CTCTATAAATGCTGCACACACATTTAATTATTTAAG [CACACA_site2582],8.11
10,ATAAAAATTTATATATGTACTTAATTTTTAATTTTT [XGTACX_site7482],5.98
11,TTGTACATCTTTTGCACACGTAATGTTATTAAAATA [CACACA_site4827],10.7
12,AAGGAGAAATATTGCACACGTGCAAAATGGTATGAG [CACACA_site259],10.8
13,ATAACTAAATGATATTGTACAAAATAATTATATATT [XGTACX_site1331],6.38
14,ACAGGAAAAAACAATTGTACATGTATATATATATAT [XGTACX_site7677],9.16
15,ATTTAACAACTTCAAACACACAATATAGATTTATAT [CACACA_site7067],6.6
16,AAAATTAATGTTGGTTGTACAAAAATTAAATATGGT [XGTACX_site66],6.85
17,AACATAAATTACTTTTTACACACTAATATAAAATAC [CACACA_site8297],6.54
18,TTCTTTTTATTTATATTTTCCCCTCTCTATAGCTAT [XGTACX_negctrl_site102],7.06
19,AAATTCATAAAAATATTTTATAATTATATATAGAAT [TGCATGCA_negctrl_site343],6.34
20,TGGGTGTAGAACAATTGTACTTTGTAAAAATATAAG [XGTACX_site8464],6.59
21,GTAAAATTTCGGATTTGTACACATGGCTATGAAAAA [XGTACX_site939],6.57
22,TAGTTAACAAATAATGCACACAAATGGATAAAATTA [CACACA_site9240],10.6
23,TTTTTTCATATAAATACATGCACACAAAAATATCAA [TGCATGCA_site602],8.53
